Screening results deposited in PubChem by several laboratories.
NALP1 yeast inh – NALP1 inhibition; S. cerevisiae NALP1/ASC/caspase-1 growth, X-gal OD620, 72 h; inhibition, % at 10 µM; actives 0.61% (n = 280,000); in the data active = inhibition mostly above about 24%, no sharp cut-off; inactive = mostly below about 32%
HSF-1 act – increases HSF-1 driven luciferase reporter signal. NIH3T3-HGL HSF-1 luciferase reporter, MG132, 8 h; 100% = twice DMSO control signal. activation, % at 9 µM. actives 1.7% (n = 300,000). AID 504408;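 active = mean replicate activation of at least 50% with a set share of replicates each reaching 50%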
HSF1 inhib – HSF1 inhibition; actives 0.77% (n = 300,000); NIH3T3-HGL HSE-luciferase, MG132-induced, luminescence 8 h; hits give low values; activity change, negative = inhibition, % at 7.5 µM (by protocol);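 active = more than half of replicate wells show activity change below -50%, luminescence cut by over half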;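 note: luciferase reports HSF-1 transcriptional activity via heat shock element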
pCIP destab – p/CIP protein destabilization | Q05BA5 | F442A p/CIP-EGFP cells, EGFP fluorescence, 16 h | decrease of EGFP signal, % at 10 µM | actives 0.01% (n = 290,000) | AID 1984;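 active = EGFP signal decrease of at least 30% at 10 µM or well 3 SD below plate mean, unless failing retest; inactive = the rest, including hits failing retest or dose response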
HSP90 inh – blocks HSP90-mediated luciferase refolding in reticulocyte lysate; inhibition, % at 5.6 µM; actives 0.91% (n = 290,000); AID 1789; Rabbit reticulocyte lysate, luciferase refolding luminescence, 3 h;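 active = inhibition above the screen-wide mean plus 3 SD, computed separately per campaign, cut at about 16% in these data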;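 note: inhibitors lower the luminescence because luciferase stays unfolded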
Hsp70 act – switches on Hsp70 transcription; HeLa Hsp70 promoter luciferase reporter, luminescence; scaled: vehicle 0, proteasome-inhibitor control 100%; activation, % at 10 µM; actives 0.04% (n = 200,000); AID 1203;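 active = activation above the mean across all tested compounds plus 3 SD, cutoff set per campaign, cut at about 5.5% in these data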
Hits are given with their value; . = inactive; / = no result given. This is a sample that favours compounds with a hit; in the whole collection about 3.8% have one here.

SMILES | NALP1 yeast inh | HSF-1 act | HSF1 inhib | pCIP destab | HSP90 inh | Hsp70 act
O=C(Nc1ccccc1O)c1ccc(NS(=O)(=O)c2cccc3cccnc23)cc1 | . | . | . | . | . | .
OCCN1CCN(Cc2cc(Cl)c3cccnc3c2O)CC1 | . | . | . | . | . | .
CN1C(=O)C(C)(C)N(C(=O)c2cccc([N+](=O)[O-])c2)c2ccccc21 | . | . | . | . | . | /
O=C(CNC1CCCC1)Nc1ccc(N2CCCCCC2)cc1 | 30 | . | . | . | . | .
CCc1ccc(CN(C)C(=O)c2cc(COc3ccc(OC)cc3Cl)on2)nc1 | . | 56 | . | . | . | /
Cc1ccc(C(=O)CSc2nc(O)cc(=O)[nH]2)cc1C | . | . | . | . | . | /
COc1c(Cl)cccc1-c1cn2ccc(C)cc2n1 | / | 58 | . | . | . | /
O=C(N/N=C/c1ccc(OCc2ccccc2)cc1)c1ccncc1 | . | . | . | . | . | .
Cc1ccc(/C=C/C(=O)c2ccccc2O)cc1 | . | . | . | . | . | /
CCC(c1nnnn1Cc1ccccc1)N1CCN(C(=O)c2ccco2)CC1 (stereo not drawn) | 34 | . | . | . | . | .
O=C(CSC1=NNC(c2ccccn2)S1)Nc1ccccc1 (stereo not drawn) | / | . | -62 | . | . | /
COc1cc(/C=C/C(=O)c2ccc(C)c([N+](=O)[O-])c2)cc(OC)c1O | . | 128 | . | . | . | .
COc1cccc(CNC(=O)Cn2c(=O)c3cccn3c3ccccc32)c1 | . | . | -86.0 | . | . | /
Cc1cccc(COc2ccc(/C=N/NC(=O)c3nnn(-c4nonc4N)c3COc3ccc(F)cc3)cc2)c1 | / | . | . | . | 16.1 | /
CCCCOc1cccc(C(=O)Nc2ccc(S(=O)(=O)Nc3cc(C)on3)cc2)c1 | . | . | . | . | . | /
CN1CCN(c2nc3c(c(=O)[nH]c(=O)n3C)n2Cc2ccccc2)CC1 | . | . | . | . | . | /
O=C(Nc1ccncc1)c1ccc2c(c1)OCCO2 | . | . | . | . | . | .
CC(C)(C)c1nn(-c2ccccc2)c2[nH]c(=O)c(CNc3ccc4c(c3)OCCO4)cc12 | . | . | -65 | . | . | .
Cc1ncc(C[n+]2csc(CCOC(=O)CC3C4CC5CC(C4)CC3C5)c2C)c(N)n1 (stereo not drawn) | . | . | . | . | . | .
CCCCSc1nc2sc3c(c2c(=O)[nH]1)CC(C)(CC)OC3 (stereo not drawn) | . | . | . | . | . | /
Cc1ccc(SCc2[nH]nc3c2C(c2ccco2)C(C#N)=C(N)O3)cc1 (stereo not drawn) | . | . | . | . | . | .
c1cn(CCCNC2CCCCCCC2)cn1 | / | . | . | / | / | /
CCOc1ncccc1C(=O)N(C)CC1COc2ccccc2O1 (stereo not drawn) | . | 174.9 | . | . | . | .
CC1CN(C(=O)/C=C/c2ccc([N+](=O)[O-])s2)CC(C)O1 (stereo not drawn) | . | / | / | . | . | .
COc1ccc2c(COC(=O)CCS(=O)(=O)c3ccccc3)cc(=O)oc2c1 | . | . | . | . | . | .
SMILES | NALP1 yeast inh | HSF-1 act | HSF1 inhib | pCIP destab | HSP90 inh | Hsp70 act
Cc1nn(-c2cccc(C(F)(F)F)c2)c(Cl)c1/C=N/Nc1cccc(C(=O)O)c1 | . | . | -73 | . | . | .
C=C1CC2(OC1=O)c1ccccc1CCc1ccccc12 | / | 60 | 60 | / | / | /
CCCc1[nH]nc2c1C(c1cc(OC)ccc1F)C(C#N)=C(N)O2 (stereo not drawn) | . | 74.1 | . | . | . | .
CC(=O)Nc1ccc(NC(=O)C(C)Sc2n[nH]c(-c3ccc(C)cc3)n2)cc1 (stereo not drawn) | / | . | . | / | / | /
CC(C)(C)c1[nH]nc2c1C(c1ccsc1)C(C#N)=C(N)O2 (stereo not drawn) | . | . | . | . | . | .
CCCc1ccc2oc(C(=O)N3CCC(O)CC3)c(C)c2c1 | . | . | . | . | . | /
Cc1ccccc1NC(=O)CSc1nc(Nc2ccccc2)nc(N2CCOCC2)n1 | . | 74 | . | . | . | .
CCOC(=O)CSc1nnc(-c2ccccc2)c(-c2ccccc2)n1 | . | . | -82 | . | . | /
CN(CC1COc2ccccc2O1)C(=O)c1cc(COc2c(F)cccc2F)on1 (stereo not drawn) | . | . | . | . | . | /
CN(CC(=O)Nc1ccccc1Cl)C(=O)COC(=O)c1ccccc1[N+](=O)[O-] | / | . | . | / | / | /
CC(=O)Nc1cccc(-c2nc3ccccc3[nH]2)c1 | . | . | . | . | . | .
CCc1ccc(NS(=O)(=O)c2cccc3nonc23)cc1 | . | . | . | . | . | .
COC(=O)C1CCN(CC(=O)Nc2ccccc2Sc2ccccc2)CC1 | . | . | . | . | . | .
O=C(NC(=S)Nc1cccc(Cl)c1N1CCCCC1)c1ccc2c(c1)OCCO2 | . | . | -58 | . | . | .
CC(C)c1ccc(OCC(=O)N2CCCCCC2)c(Br)c1 | . | 101 | . | . | . | .
COc1ccc(Cn2nnnc2CN2CCc3ccccc32)cc1 | . | . | . | . | . | .
O=C(Nc1ccc(C#Cc2ccccc2)cc1)C1CC1 | . | 82.4 | . | . | . | .
COC(=O)c1ccccc1NC(=S)N(Cc1ccc2c(c1)OCO2)Cc1cc2ccc(C)cc2[nH]c1=O | . | . | . | . | . | .
COc1ccc(S(=O)(=O)NCc2ccccn2)cc1 | . | . | . | . | . | .
COc1ccc(Cl)cc1S(=O)(=O)N1CCC(C(=O)NCCc2ccccc2)CC1 | . | . | -79.3 | . | . | /
CCCc1cc(=O)[nH]c(SCc2nc3ccccc3s2)n1 | . | 62 | . | . | . | .
COc1ccc(N2C(=O)C(Cl)=C(Oc3cccc(OC)c3)C2=O)cc1 | . | 136 | . | . | . | .
CCOc1ccc(N=C(C)C2=C(O)c3ccccc3C2=O)cc1 | / | 63 | . | . | . | /
CCCOc1ccc(C2=CSC3=NCCN23)cc1[N+](=O)[O-] | . | . | . | . | . | /
Cc1nnc(NC(=O)C2CCCO2)s1 (stereo not drawn) | . | . | . | . | . | .
CCN(C(=O)CSc1nc2cc(Cl)ccc2c(=O)n1Cc1ccco1)C1CCS(=O)(=O)C1 (stereo not drawn) | . | . | . | . | . | .
Cc1occc(=O)c1O | . | . | . | . | . | .
Cn1c(NC(=S)Nc2ccccc2)nc2ccccc21 | . | 77 | . | . | . | .
